The target of assay [1] is Rap guanine nucleotide exchange factor 4 (Homo sapiens) (UniProt Q8WZA2). The assay can be described thus: Confirmatory qHTS for antagonist of cAMP-regulated guanine nucleotide exchange factor 4 (EPAC2) (AID 1645885). Also: nearly all actives have a fitted effect of over 25% in size. Also: potency is read from the fitted curve at half-maximal effect. As to activity change, negative = inhibition: % is scaled to controls: 0 for no effect and ±100 for the full control effect.
The target in assay [2] is Guanidinoacetate N-methyltransferase (Homo sapiens) (UniProt Q14353). The assay can be described thus: Confirmatory Screen for Target Class Profiling of Small Molecule Inhibitors of Methyltransferases (AID 1745852; calls by dose curve; as to activity change, negative = inhibition: % is scaled to controls: 0 for no effect and ±100 for the full control effect). To be noted: MTase-Glo luminescence, SAH detection, recombinant enzyme; activity change, negative = inhibition: at 85.7 µM (top of the series) unless noted.
Assay [3] addresses Nicotinamide N-methyltransferase (Homo sapiens) (UniProt P40261). The assay is described as above. To be noted: MTase-Glo luminescence, SAH detection, recombinant enzyme; measured here: NNMT max response; stronger effect = lower value.
Assay [4] has as its target Nuclear receptor subfamily 1 group I member 3 (Homo sapiens) (UniProt Q14994). The assay is described as follows: Primary qHTS for agonist of constitutive androstane receptor (CAR) against the NCATS DSHEA and TCM libraries (AID 1794839).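 Also: HepG2 cells expressing human CAR with a CYP2B6 reporter plus PK11195 antagonist; 0% is about no effect.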 To be noted: Potency: CAR antagonist co-added at 0.75 µM unless noted. The essentials: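 Luminescence from ONE-Glo luciferase was the agonist read-out in HepG2-CYP2B6-hCAR cells exposed 24 h to test substances. Wells also held the CAR antagonist PK11195 at 0.75 µM final. Viability was by CellTiter-Fluor fluorescence.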

In assay [5] the target is Cytochrome P450 3A4 (Homo sapiens) (UniProt P08684). The assay can be described thus: qHTS for inhibitors of CYP3A4 against the NCATS DSHEA and TCM libraries (AID 1919971). Also: potency is read from the fitted curve at half-maximal effect.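 As to activity change, negative = inhibition: % is scaled to controls: 0 for no effect and ±100 for the full control effect; inhibition lowers luminescence from luciferin made by CYP3A4.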 The essentials:
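Substances were tested against enzyme with a pro-luciferin substrate; minus-enzyme wells served as background. After NADPH-initiated oxidation (30-45 min, RT), light was generated with P450-Glo reagent.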

Assay [6] in a line: Cellular Toxicity (caspase-3) N2a (AID 665).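 Also: compound exposure lasted 16 h at 37 °C before readout.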 The note with it: N2a cells, luminescence, normalized: DMSO 0%, 10 µM staurosporine 100%; at 92.2 µM (top of the series). The essentials:
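Luminescent Caspase-Glo 3/7 readout in N2a mouse neuroblastoma cells after 16 h compound exposure at 37 °C. Signal scaled to DMSO (basal) and 10 uM staurosporine (100%). Concentration-response fitted with Hill equation for AC50.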

A short description of assay [7]: Cell Viability - LYMP2-022 (AID 987).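 Also: 0% = DMSO alone and full effect = tetraoctylammonium bromide at 92 µM; nearly all actives have a fitted effect of over 55% in size.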 The essentials: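 Luminescent ATP read-out (CellTiter-Glo, 30 min, RT) after 24 hr, 37 C compound exposure of 2500 human lymphoblastoid cells/well in complete medium. Cytotoxicity taken as concentration-dependent ATP loss; AC50 from standard Hill equation.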
The nature of assay [8]: Cell Viability - LYMP2-024 (AID 988).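 Also: plate controls were DMSO only for no effect and 92 µM tetraoctylammonium bromide for full effect; nearly all actives have a fitted effect of over 60% in size.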 The essentials:
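ATP-based luminescence (CellTiter-Glo, 30 min RT) after 24 h compound exposure at 37 C of 2500 lymphoblastoid cells/well; decrease in ATP taken as cytotoxicity. qHTS concentration-response fitted to standard Hill equation for AC50.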

Assay [9] can be described thus: Cell Viability - LYMP2-026 (AID 989). Also: % is scaled to controls: 0 for no effect and ±100 for the full control effect; nearly all actives have a fitted effect of over 50% in size. The essentials: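 qHTS cytotoxicity: 2500 cells/well, 5 hr 37 C, compound 24 hr 37 C, CellTiter-Glo 30 min RT, luminescence. Tetraoctylammonium bromide positive control. AC50 via standard Hill fit.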
For assay [10], the target named is Glucocorticoid receptor (Homo sapiens) (UniProt P04150). The assay can be described thus: qHTS assay for small molecule agonists of glucocorticoid receptor signaling (AID 588532; active = well fitted curve in the direction sought with a large enough effect in the signal ratio, with a control signal flat; the % refers to the signal ratio;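 also: 100% = dexamethasone at 0.1 µM and 0% = DMSO only wells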). To be noted: HeLa MMTV-bla, beta-lactamase ratio, agonist, 18 h; stronger effect = higher value; percent of dexamethasone control, DMSO zero. The essentials: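 HeLa GRE-bla reporter cells; 18 h compound exposure at 37 C; 2 h CCF4 loading at room temperature; fluorescence at 460 and 530 nm; EC50 by Hill equation.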
For orientation: Quantitative high-throughput screening tests each substance at several concentrations.

Assay [11] can be described thus: qHTS assay for small molecule activators of the p53 signaling pathway (AID 651743; active = well fitted activation curve with a large enough effect in the signal ratio, not every such curve was filed as active; the % refers to the signal ratio; also: % of control where 0% means no effect). The note with it: HCT-116 p53RE-bla, beta-lactamase FRET ratio, 16 h; activation: stronger effect = higher value. The essentials: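 Reporter: beta-lactamase driven by p53 response elements, stably integrated in HCT-116 cells. Cells seeded at 4,000/well, 5 h preincubation, compound (DMSO) 16 h at 37 C; B/G FRET substrate 2 h RT; fluorescence intensity read.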

Assay [12] deals with Tumor necrosis factor (Homo sapiens) (UniProt P01375). The assay is described as follows: qHTS assay to identify small molecules that stimulate Tumor Necrosis Factor-alpha (TNF-alpha) secretion (AID 651757; active = well fitted curve in the direction sought with a large enough effect in the signal ratio; the % refers to the signal ratio; also: 0% is about no effect). The essentials: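 THP-1 cells, 3000/well; compound 17 hrs, 37 C; add cryptate/XL665 anti-TNF-alpha antibody pair; 3 hr RT; TR-FRET (HTRF) read of secreted TNF-alpha. Quantitative HTS format.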

Results filed as inconclusive are left out. Active and inactive are the calls of the source. Unless noted, calls follow the shape of the dose curve; as a rule, active = well fitted curve in the direction sought with a large enough effect; inconclusive = small, poorly fitted or top-dose-only effect, or another doubt; inactive = no such curve, though single readings can be large; an effect the other way counts as inactive or inconclusive.

Chain of Rap guanine nucleotide exchange factor 4 (Homo sapiens) (Q8WZA2 whole entry, looked up): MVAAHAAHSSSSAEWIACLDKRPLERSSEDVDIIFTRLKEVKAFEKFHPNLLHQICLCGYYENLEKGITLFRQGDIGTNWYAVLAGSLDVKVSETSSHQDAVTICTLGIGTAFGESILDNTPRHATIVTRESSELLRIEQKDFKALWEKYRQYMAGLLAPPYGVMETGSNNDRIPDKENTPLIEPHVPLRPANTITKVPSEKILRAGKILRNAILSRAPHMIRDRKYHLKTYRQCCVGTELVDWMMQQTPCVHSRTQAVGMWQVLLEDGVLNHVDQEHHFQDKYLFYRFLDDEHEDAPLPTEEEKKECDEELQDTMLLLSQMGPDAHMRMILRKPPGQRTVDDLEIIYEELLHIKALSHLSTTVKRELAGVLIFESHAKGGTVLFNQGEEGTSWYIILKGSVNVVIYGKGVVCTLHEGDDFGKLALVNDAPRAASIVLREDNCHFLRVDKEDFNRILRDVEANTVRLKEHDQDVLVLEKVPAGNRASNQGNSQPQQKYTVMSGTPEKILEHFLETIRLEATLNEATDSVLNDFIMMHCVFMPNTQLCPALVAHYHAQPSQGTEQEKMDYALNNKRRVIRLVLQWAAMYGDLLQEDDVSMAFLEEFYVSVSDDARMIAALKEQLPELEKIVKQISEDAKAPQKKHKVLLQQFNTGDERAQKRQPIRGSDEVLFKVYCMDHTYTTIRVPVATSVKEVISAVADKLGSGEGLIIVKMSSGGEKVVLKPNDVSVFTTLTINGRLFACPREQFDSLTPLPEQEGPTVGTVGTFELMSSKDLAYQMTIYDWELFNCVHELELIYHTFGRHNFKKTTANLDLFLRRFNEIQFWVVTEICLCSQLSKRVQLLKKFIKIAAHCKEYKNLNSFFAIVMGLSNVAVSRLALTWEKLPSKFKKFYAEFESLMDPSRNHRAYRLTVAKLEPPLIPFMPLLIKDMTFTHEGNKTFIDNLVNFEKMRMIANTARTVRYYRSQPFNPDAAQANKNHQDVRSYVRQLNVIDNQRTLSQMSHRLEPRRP
Chain of Nuclear receptor subfamily 1 group I member 3 (Homo sapiens) (Q14994 whole entry, looked up): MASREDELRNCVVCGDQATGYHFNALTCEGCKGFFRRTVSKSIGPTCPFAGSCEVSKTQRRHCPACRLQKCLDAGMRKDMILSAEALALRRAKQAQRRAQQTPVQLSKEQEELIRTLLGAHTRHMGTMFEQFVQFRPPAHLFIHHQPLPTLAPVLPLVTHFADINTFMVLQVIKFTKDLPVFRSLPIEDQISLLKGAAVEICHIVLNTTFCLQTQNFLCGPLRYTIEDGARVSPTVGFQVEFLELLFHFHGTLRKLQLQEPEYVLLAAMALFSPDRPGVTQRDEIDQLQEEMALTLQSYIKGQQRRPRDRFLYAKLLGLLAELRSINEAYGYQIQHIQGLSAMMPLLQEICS
Chain of Cytochrome P450 3A4 (Homo sapiens) (P08684 whole entry, looked up): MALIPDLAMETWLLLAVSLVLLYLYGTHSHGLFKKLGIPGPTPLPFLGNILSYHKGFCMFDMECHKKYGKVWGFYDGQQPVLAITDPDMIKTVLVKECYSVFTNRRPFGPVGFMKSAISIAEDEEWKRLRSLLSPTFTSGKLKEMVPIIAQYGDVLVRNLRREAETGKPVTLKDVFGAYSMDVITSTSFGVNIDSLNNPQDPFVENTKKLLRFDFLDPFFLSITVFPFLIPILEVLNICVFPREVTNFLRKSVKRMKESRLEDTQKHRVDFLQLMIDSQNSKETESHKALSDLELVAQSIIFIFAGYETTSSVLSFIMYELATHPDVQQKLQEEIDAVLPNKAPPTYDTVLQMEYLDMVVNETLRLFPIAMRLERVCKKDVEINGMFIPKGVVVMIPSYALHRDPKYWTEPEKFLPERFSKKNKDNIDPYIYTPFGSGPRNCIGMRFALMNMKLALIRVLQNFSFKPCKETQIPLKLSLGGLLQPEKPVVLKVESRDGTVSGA
Chain of Nicotinamide N-methyltransferase (Homo sapiens) (P40261 whole entry, looked up): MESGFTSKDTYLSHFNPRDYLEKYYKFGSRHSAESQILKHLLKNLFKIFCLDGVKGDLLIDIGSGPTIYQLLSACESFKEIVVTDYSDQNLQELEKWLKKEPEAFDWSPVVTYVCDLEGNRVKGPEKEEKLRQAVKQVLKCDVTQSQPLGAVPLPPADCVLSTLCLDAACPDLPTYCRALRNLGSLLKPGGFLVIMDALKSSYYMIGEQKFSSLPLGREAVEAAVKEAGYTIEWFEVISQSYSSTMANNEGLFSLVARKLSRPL
Chain of Glucocorticoid receptor (Homo sapiens) (P04150 whole entry, looked up): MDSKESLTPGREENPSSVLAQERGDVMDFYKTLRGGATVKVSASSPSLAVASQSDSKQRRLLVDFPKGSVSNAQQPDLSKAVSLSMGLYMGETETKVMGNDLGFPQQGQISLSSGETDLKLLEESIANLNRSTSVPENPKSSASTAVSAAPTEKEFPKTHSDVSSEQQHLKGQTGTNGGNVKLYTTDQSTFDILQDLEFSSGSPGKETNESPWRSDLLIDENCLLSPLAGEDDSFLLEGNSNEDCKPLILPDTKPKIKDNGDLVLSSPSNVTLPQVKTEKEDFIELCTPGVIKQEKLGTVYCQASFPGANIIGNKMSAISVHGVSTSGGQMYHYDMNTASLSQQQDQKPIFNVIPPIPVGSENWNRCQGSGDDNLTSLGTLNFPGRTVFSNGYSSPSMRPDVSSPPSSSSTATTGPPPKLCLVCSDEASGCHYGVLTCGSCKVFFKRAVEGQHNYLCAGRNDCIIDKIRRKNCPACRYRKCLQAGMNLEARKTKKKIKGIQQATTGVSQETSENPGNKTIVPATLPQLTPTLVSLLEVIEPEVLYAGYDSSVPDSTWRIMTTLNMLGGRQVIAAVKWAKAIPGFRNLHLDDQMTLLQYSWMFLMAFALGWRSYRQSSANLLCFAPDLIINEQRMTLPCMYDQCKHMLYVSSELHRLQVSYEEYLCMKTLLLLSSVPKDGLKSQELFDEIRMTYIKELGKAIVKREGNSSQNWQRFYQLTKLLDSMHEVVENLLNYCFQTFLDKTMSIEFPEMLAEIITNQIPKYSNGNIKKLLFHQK
Chain of Tumor necrosis factor (Homo sapiens) (P01375 whole entry, looked up): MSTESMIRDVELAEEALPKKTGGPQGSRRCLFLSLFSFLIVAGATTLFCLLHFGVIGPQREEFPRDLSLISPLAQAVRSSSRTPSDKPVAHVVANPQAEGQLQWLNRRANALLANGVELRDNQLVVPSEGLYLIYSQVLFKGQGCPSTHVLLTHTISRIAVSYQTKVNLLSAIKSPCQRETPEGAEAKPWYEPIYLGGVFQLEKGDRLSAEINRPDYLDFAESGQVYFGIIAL

On to `Nc1ccc(Cl)cc1C(=O)c1ccccc1Cl`, for which, in [1], the activity change, negative = inhibition was -22.9% [at 12.7 µM] (inactive).

As to `Cc1cc(/C=C2/C(=O)NC(=O)N(Cc3ccco3)C2=O)c(C)n1-c1ccccc1`, the Potency result in [1] was “inactive”. On to `[Cl][Pt].[NH2-].[NH2-].c1ccncc1`, for which the activity change, negative = inhibition in assay [2] came to 3.42% [at 57.3 µM]. Besides, the activity in [3] is -8.73%.

Consider `C=C[C@H]1CN2CC[C@H]1C[C@@H]2CNC(=O)Nc1ccc(Br)cc1`, for which the activity change, negative = inhibition in assay [2] is -0.845%. Also, in [3], the activity was -5.4%. In the case of `Nc1c(Br)cc2c3c(cccc13)-c1ccccc1-2`, in assay [1], the activity change, negative = inhibition is 2.51% [at 12.7 µM] (inactive). Consider `COc1ccc(-n2nnnc2C(c2cccs2)N2CCC(n3c(=O)[nH]c4ccccc43)CC2)cc1` (centres undefined), for which the Potency result in assay [1] is “inactive”. `CN1CCN2c3ccc(N)cc3CC3(C(=O)NC(=O)NC3=O)C2C1` (centres undefined): the Potency result in assay [1] was “inactive”. As to `CNC1CCc2ccccc21` (centres undefined), the activity change, negative = inhibition in [2] worked out at 9.32% [at 114 µM]. The activity in assay [3] is -95.4%. As for `CC(=O)NC[C@H]1C[C@@H]2CCN1C[C@@H]2c1cc(-c2ccc3ccccc3c2)nn1C`, in [2], the activity change, negative = inhibition was 4.16%. Also, the activity in assay [3] came to 1.11%. With `Cc1cccc(CN2C(=O)CN=C(c3ccccc3)c3cc(Cl)ccc32)c1`, the outcome in [1] is “inactive [at 12.7 µM]”. Regarding `COc1ccc(C2C=C(C)Oc3c2c(=O)oc2ccccc32)cc1OC` (centres undefined), the Potency in [1] was 30.1 µM (active). For `O=C(c1cc(-c2ccc(Cl)cc2)n(-c2ccc(Cl)cc2Cl)n1)N1CCOCC1`, the Potency result in assay [1] was “inactive”. Turning to `COc1ccc(-c2cc([C@H]3CN4CC[C@H]3C[C@@H]4CN)nc(C)n2)cc1OC`, in assay [2], the activity change, negative = inhibition is 1.77%. In addition, the activity in [3] is -94.2%. For `NC(=O)c1ccc(N2CC3CCC(C2)N3CC(F)(F)F)nn1`, the activity change, negative = inhibition in [2] came out at 9.09%. For the same compound, the activity in assay [3] is -22.1%. Take `CC(=O)c1cccc(NC(=O)NC[C@H]2C[C@@H]3CCN2C[C@@H]3c2cc(-c3ccc(F)cc3)nc(C)n2)c1`: in assay [2], the activity change, negative = inhibition was 5.17% [at 57.3 µM]. For the same compound, in [3], the activity was -9.36%.

As for `COC1=C[C@@]23CCN(C)[C@H](Cc4ccc(OC)c(O)c42)C3=CC1=O`, the Potency result in assay [4] and in [5] was “inactive” throughout. Turning to `C=C[C@H]1CN2CCc3c([nH]c4ccccc34)[C@H]2C[C@@H]1/C(=C\OC)C(=O)OC`, in assay [4], the Potency entry is “inactive”. In addition, the Potency in assay [5] was 14.1 µM (active). `COC1=CC(=O)OC(CCc2ccccc2)C1` (centres undefined): the caspase-3 activation in [6] was -5.42% (inactive). For the same compound, the Potency entry in [7], in [8], in [9] and in [5] was “inactive” each time. Besides, the activation was -4.92% (inactive) in [10] and -2.49% (inactive) in assay [11]. Also, the outcome in assay [12] was “inactive”. `COC(=O)C1=CO[C@@H](C)[C@@H]2CN3CC[C@@]4(C(=O)Nc5ccccc54)[C@@H]3CC12` (some centres undefined): the Potency result in assay [4] is “inactive”. In [5], the Potency was 14.1 µM (active). For the compound `C=C[C@H]1CN2CC[C@@]3(C(=O)Nc4ccccc43)[C@@H]2C[C@@H]1/C(=C\OC)C(=O)OC`, in [4], the Potency result was “inactive”. In addition, in assay [5], the Potency was 12.6 µM (active). Regarding `COc1cc2c(cc1O)CC1NCCc3cc(OC)c(OC)c-2c31` (centres undefined), in assay [4], the Potency result was “inactive”.
